# Experimental data as given in the supplement of paper PMC10849652.
# The full data set covers some 8,800 targets. This sample favours those with a hit. About 0.5% of all pairs of compound and target were hits. Values without a mark were called inactive.
# Columns and labels:
# Experiment in all cases: log2 fold change, soluble protein after heating vs DMSO (PISA); higher = thermal stabilisation; K562 lysate, 10 uM; active = over 0.2 and 3.5 SD of the protein, either way, in both replicates (recomputed)
# [1] = compound: CS(=O)(=O)CCNCc1ccc(-c2ccc3ncnc(Nc4ccc(OCc5cccc(F)c5)c(Cl)c4)c3c2)o1 [lapatinib]
# Procedure, shortened: (§1)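 Pellets of K562 cells were dounce-homogenised in PBS pH 7.4 with 1 mM MgCl2, and the crude extract was held at 1 mg/mL protein for a 30 min treatment with 10 μM compound. Aliquots were heated for 3 min over 48°C-58°C and pooled before NP-40 was added to 0.5% at 4°C. The supernatant from 21,000xg for 90 min was quantified by TMTpro 16plex LC-MS/MS with channel sums equalised. Values are reported from duplicates as log-two fold change in thermal stability relative to solvent controls.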
# [2] = compound: CS(=O)(=O)N1CCN(Cc2cc3nc(-c4cccc5[nH]ncc45)nc(N4CCOCC4)c3s2)CC1 [pictilisib]
# Procedure, shortened: as §1
# [3] = compound: C[C@@H](Oc1cc(-c2cnn(C3CCNCC3)c2)cnc1N)c1c(Cl)ccc(F)c1Cl [crizotinib]
# Procedure, shortened: as §1
# [4] = compound: C[C@H](C1=CC=C(C=C1)C(=O)NC2=C3C=CNC3=NC=C2)N
# Procedure, shortened: as §1
# [5] = compound: C[C@H](Nc1ncnc2nc[nH]c12)c1cc2cccc(Cl)c2c(=O)n1-c1ccccc1 [duvelisib]
# Procedure, shortened: as §1
# [6] = compound: Cc1cc(Nc2cc(CN3CCOCC3)c3nc(C)c(Cc4ccc(Cl)cc4F)n3n2)n[nH]1 [gandotinib]
# Procedure, shortened: as §1
# [7] = compound: Cc1cc(Nc2cc(N3CCN(C)CC3)nc(Sc3ccc(NC(=O)C4CC4)cc3)n2)n[nH]1 [tozasertib]
# Procedure, shortened: as §1
# [8] = compound: Cc1ccc(-n2nc(C(C)(C)C)cc2NC(=O)Nc2ccc(OCCN3CCOCC3)c3ccccc23)cc1 [doramapimod]
# Procedure, shortened: as §1
# [9] = compound: Cc1ccc(NC(=O)c2ccc(CN3CC[C@H](N(C)C)C3)c(C(F)(F)F)c2)cc1Nc1nccc(-c2cncnc2)n1 [bafetinib]
# Procedure, shortened: as §1
# [10] = compound: Cc1cccc(CC(=O)N2CCc3c2ccc(-c2cn(C)c4ncnc(N)c24)c3F)n1
# Procedure, shortened: as §1
# [11] = compound: Cc1cn(-c2cc(NC(=O)c3ccc(C)c(Nc4nccc(-c5cccnc5)n4)c3)cc(C(F)(F)F)c2)cn1 [nilotinib]
# Procedure, shortened: as §1
# [12] = compound: Cc1nc(Nc2n[nH]c3c2CN(C(=O)N[C@H](CN(C)C)c2ccccc2)C3(C)C)c2sccc2n1
# Procedure, shortened: as §1
# [13] = compound: Cc1nc(Nc2ncc(C(=O)Nc3c(C)cccc3Cl)s2)cc(N2CCN(CCO)CC2)n1 [dasatinib]
# Procedure, shortened: as §1
# [14] = compound: Cc1ncc(-c2ccnc(Nc3ccc(S(C)(=O)=O)cc3)n2)n1C(C)C
# Procedure, shortened: as §1
# [15] = compound: Cn1cc(-c2ccc3c(c2)CCN3C(=O)Cc2cccc(C(F)(F)F)c2)c2c(N)ncnc21
# Procedure, shortened: as §1
# [16] = compound: Cn1cc(CNCC2CCN(c3ncc(C(=O)NO)cn3)CC2)c2ccccc21 [quisinostat]
# Procedure, shortened: as §1
# [17] = compound: Cn1cncc1[C@@](N)(c1ccc(Cl)cc1)c1ccc2c(c1)c(-c1cccc(Cl)c1)cc(=O)n2C [tipifarnib]
# Procedure, shortened: as §1
# [18] = compound: NC(=O)Nc1cc(-c2cccc(F)c2)sc1C(=O)N[C@H]1CCCNC1
# Procedure, shortened: as §1
# [19] = compound: NC(=O)c1cnc(N[C@@H]2CCCC[C@@H]2N)nc1Nc1cccc(-n2nccn2)c1
# Procedure, shortened: as §1
# [20] = compound: NC1(c2ccc(-c3nc4ccn5c(=O)[nH]nc5c4cc3-c3ccccc3)cc2)CCC1
# Procedure, shortened: as §1
# Chain of UniProt Q9Y4D7 (Q9Y4D7 whole entry, looked up): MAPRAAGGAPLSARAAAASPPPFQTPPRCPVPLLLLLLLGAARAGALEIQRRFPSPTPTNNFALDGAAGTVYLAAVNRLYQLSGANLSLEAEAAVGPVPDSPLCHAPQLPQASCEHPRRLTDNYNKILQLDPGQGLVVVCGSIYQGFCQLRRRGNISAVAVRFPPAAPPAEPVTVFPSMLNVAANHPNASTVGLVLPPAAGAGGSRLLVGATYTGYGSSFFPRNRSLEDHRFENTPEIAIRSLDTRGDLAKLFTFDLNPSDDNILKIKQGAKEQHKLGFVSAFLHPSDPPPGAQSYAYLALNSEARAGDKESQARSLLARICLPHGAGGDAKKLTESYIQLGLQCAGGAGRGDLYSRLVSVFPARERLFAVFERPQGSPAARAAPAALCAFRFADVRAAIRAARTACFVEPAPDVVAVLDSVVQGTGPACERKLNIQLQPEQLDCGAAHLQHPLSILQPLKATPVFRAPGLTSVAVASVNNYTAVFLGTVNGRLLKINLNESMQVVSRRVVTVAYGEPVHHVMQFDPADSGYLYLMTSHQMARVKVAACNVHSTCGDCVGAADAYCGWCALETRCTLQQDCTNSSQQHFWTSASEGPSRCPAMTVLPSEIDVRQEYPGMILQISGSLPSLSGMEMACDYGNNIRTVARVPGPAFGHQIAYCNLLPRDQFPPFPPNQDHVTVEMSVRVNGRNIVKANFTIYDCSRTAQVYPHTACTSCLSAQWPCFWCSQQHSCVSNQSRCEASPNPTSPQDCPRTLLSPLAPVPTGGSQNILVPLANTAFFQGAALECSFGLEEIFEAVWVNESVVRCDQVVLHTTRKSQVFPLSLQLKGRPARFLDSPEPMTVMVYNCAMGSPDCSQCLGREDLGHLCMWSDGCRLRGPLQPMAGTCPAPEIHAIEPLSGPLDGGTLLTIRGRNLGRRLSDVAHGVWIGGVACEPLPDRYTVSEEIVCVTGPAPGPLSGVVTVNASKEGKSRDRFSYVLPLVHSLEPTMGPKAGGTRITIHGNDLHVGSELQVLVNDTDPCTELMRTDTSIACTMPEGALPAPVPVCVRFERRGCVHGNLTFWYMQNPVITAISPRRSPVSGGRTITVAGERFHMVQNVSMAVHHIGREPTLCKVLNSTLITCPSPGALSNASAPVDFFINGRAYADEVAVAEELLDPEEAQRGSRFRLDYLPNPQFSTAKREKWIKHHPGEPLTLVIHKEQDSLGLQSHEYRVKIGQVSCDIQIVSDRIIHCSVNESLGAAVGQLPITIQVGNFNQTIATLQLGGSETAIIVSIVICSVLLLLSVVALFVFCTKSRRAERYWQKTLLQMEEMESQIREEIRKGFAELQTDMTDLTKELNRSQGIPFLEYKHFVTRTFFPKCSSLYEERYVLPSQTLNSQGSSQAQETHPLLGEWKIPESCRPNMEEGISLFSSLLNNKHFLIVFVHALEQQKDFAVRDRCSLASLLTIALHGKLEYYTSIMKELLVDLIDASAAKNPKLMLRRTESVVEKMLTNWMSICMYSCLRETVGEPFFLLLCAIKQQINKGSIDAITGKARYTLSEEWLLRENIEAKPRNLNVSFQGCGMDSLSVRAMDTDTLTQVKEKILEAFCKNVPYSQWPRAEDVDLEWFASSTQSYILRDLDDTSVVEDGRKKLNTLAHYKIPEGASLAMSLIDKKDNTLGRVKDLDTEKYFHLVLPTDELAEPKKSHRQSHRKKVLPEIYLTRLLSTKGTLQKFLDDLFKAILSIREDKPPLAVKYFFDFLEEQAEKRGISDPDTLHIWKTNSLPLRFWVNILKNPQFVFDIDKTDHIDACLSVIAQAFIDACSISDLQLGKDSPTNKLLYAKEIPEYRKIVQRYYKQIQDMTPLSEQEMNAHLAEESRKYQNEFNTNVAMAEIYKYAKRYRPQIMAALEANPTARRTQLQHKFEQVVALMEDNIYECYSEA
# Chain of UniProt P41247 (P41247 whole entry, looked up): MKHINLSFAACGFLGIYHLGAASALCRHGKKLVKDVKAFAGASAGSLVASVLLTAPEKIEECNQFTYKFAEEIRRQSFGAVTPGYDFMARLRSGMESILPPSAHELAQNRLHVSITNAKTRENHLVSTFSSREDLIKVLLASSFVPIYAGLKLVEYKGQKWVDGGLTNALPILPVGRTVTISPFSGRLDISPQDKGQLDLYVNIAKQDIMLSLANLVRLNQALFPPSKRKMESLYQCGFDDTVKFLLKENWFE
# Chain of UniProt Q969Q6 (Q969Q6 whole entry, looked up): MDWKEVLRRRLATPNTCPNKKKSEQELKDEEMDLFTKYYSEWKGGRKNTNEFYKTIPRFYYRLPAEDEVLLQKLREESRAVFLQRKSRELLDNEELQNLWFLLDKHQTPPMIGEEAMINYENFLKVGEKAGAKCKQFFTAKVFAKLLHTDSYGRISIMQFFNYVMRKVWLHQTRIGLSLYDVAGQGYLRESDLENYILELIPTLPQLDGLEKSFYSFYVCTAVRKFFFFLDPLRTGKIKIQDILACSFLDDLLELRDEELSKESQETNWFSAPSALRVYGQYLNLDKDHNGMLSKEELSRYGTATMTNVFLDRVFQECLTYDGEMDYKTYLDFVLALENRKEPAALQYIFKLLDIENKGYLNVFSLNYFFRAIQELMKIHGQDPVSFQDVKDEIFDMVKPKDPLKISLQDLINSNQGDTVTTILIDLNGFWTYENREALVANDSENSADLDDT
# Chain of UniProt P48736 (P48736 whole entry, looked up): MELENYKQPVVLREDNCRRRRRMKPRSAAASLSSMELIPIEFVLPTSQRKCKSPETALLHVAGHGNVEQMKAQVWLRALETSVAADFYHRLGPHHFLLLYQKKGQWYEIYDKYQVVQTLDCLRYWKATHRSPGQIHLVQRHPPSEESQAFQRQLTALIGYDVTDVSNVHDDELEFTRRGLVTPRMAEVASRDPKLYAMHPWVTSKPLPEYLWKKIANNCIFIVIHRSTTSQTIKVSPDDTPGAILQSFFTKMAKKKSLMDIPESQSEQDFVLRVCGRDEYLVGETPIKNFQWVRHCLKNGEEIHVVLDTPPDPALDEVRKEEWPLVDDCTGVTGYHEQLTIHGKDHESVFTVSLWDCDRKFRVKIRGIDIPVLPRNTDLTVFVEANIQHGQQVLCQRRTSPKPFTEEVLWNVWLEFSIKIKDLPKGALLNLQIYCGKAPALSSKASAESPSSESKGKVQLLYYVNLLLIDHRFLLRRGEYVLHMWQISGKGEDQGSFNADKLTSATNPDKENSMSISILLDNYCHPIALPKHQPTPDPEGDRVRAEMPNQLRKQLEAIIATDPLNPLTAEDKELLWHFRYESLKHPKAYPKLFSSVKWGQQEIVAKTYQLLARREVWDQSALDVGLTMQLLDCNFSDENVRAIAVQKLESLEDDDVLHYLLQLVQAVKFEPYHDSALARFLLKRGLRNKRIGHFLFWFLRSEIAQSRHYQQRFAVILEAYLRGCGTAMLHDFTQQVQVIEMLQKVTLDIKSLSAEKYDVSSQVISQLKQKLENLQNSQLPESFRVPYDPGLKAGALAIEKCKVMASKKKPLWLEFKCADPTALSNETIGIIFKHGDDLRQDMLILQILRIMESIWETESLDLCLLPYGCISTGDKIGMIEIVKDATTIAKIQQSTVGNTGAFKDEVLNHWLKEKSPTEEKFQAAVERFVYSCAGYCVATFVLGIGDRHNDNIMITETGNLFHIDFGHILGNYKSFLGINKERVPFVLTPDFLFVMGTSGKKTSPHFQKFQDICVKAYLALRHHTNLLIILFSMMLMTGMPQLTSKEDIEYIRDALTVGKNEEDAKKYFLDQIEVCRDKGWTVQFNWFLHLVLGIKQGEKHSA
# Chain of UniProt O60237 (O60237 whole entry, looked up): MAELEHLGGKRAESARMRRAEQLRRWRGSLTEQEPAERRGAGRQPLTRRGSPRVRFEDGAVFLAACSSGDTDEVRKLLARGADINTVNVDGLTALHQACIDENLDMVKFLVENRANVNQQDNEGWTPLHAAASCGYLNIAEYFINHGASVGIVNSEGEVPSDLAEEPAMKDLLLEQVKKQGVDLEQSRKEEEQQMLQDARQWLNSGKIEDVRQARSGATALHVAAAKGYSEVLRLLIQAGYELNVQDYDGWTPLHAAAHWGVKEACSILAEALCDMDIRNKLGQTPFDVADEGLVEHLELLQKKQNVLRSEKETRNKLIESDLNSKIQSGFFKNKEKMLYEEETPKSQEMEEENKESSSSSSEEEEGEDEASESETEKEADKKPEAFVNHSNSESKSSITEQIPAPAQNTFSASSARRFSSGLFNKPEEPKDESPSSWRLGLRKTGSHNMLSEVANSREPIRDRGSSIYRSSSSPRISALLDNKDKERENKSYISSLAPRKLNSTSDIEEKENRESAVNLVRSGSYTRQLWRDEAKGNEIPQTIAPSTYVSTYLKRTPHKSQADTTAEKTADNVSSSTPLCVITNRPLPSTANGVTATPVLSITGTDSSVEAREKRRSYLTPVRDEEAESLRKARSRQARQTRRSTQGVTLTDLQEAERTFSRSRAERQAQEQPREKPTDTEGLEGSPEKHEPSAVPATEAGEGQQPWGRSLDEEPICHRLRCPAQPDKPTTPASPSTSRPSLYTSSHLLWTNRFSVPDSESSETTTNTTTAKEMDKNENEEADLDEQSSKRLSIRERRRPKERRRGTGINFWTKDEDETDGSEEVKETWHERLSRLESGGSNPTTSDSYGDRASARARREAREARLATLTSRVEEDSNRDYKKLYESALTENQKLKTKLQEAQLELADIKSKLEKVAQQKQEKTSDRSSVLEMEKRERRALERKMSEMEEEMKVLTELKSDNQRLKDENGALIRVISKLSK
# Chain of UniProt Q9Y570 (Q9Y570 whole entry, looked up): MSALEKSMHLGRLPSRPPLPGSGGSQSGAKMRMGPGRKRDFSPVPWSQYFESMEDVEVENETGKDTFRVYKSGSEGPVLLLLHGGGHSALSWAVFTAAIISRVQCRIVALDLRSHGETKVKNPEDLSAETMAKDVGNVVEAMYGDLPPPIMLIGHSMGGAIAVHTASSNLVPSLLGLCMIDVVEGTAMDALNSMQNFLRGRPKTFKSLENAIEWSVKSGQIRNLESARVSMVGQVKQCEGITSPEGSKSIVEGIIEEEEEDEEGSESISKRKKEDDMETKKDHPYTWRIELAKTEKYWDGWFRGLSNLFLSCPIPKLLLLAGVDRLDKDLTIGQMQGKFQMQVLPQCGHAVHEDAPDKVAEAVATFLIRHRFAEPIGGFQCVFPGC
Target,log2 fold change [1],log2 fold change [2],log2 fold change [3],log2 fold change [4],log2 fold change [5],log2 fold change [6],log2 fold change [7],log2 fold change [8],log2 fold change [9],log2 fold change [10],log2 fold change [11],log2 fold change [12],log2 fold change [13],log2 fold change [14],log2 fold change [15],log2 fold change [16],log2 fold change [17],log2 fold change [18],log2 fold change [19],log2 fold change [20]
PCBP2 (UniProt H3BRU6),0.116,-0.021,-0.04,0.044,0.028,0.01,-0.112,-0.119,0.079,-0.041,0.066,0.04,0.079,0.027,-0.082,-0.119,-0.095,0.042,-0.023,0.084
PPP3CA isoform 2 (UniProt Q08209),-0.008,0.085,0.048,0.075,0.008,-0.099,-0.068,-0.006,-0.026,-0.091,0.241 (active),0.121,0.027,-0.082,-0.03,-0.051,0.037,0.048,-0.005,-0.002
PIP4P2 (UniProt Q8N4L2),0.021,-0.019,0.021,0.053,0.027,-0.021,0.061,0.033,-0.09,-0.009,0.287 (active),-0.073,-0.171,-0.015,-0.048,0.035,-0.148,-0.016,0.121,-0.007
PPM1H (UniProt Q9ULR3),0.013,0.016,0.021,-0.043,0,0.157,0.021,0.093,-0.079,0.038,–,–,0,–,0.001,-0.036,–,-0.041,0,-0.07
PCBP2 (UniProt F8VRH0),-0.148,–,0.023,-0.116,–,-0.042,–,-0.01,–,0.072,-0.221,-0.532,–,-0.063,–,0.034,-0.167,-0.059,0.232,0.003
PLXND1 (UniProt Q9Y4D7),–,0.018,0.067,–,-0.031,–,–,0.171,-0.461 (active),–,-0.006,0.043,-0.045,0.092,0.013,-0.093,0.014,-0.047,–,0.094
PIK3CG (UniProt P48736),–,–,-0.128,-0.158,0.183,0.14,-0.038,0.04,-0.111,0.075,0.004,-0.022,–,0.079,0.097,-0.139,0.003,0.013,–,-0.017
PTMA isoform 2 (UniProt P06454),–,-0.053,–,–,–,–,–,–,-0.02,–,–,–,–,–,–,–,–,–,–,–
PNPLA4 (UniProt P41247),–,–,-0.098,0.121,0.021,-0.019,-0.011,0.825 (active),–,-0.138,–,–,0.099,–,0.194,0.048,–,0.037,–,–
PICALM (UniProt H0YCY1),–,–,–,–,–,–,–,–,–,–,–,–,–,–,–,–,–,–,–,0.013
PPME1 (UniProt Q9Y570),0.002,0.038,–,–,-0.017,–,0.072,–,-0.081,–,–,–,0.032,–,-0.08,–,–,–,0.048,0.027
PPP2R3C (UniProt Q969Q6),0.048,-0.029,–,-0.1,0.028,-0.097,0.036,–,0.022,0.023,-0.139,0.057,-0.061,-0.13,-0.009,–,0.057,–,0.038,0.062
PPP1R12B isoform 6 (UniProt O60237),-0.079,0.017,-0.347,–,0.036,–,-0.015,0.047,0.05,–,–,–,-0.065,–,0.134,-0.531 (active),–,0.006,0.05,-0.075
PREP (UniProt H0Y5Y0),-0.029,–,–,-0.304,–,0.113,–,–,–,-0.153,–,–,–,–,–,–,–,–,-0.087,–
PMS1 (UniProt P54277),–,-0.028,-0.004,0.018,0.018,-0.063,-0.053,-0.03,-0.064,-0.013,-0.022,0,-0.011,-0.001,0.017,-0.086,0.058,0.041,–,-0.029
PRR4 (UniProt Q16378),0.047,–,–,0.291,–,-0.34,0.412,–,–,0.252,0.047,-0.145,–,-0.027,–,–,0.05,–,0.032,0.012
PHKG1 isoform 2 (UniProt Q16816),-0.166,–,0.305,-0.553,-0.042,0.655,-0.172,0.038,–,0.216,-0.049,1.01 (active),-0.124,-0.204,-0.021,-0.151,-0.007,1.31 (active),0.043,-0.181
PIM1 isoform 2 (UniProt P11309),–,0.084,-0.107,0.096,0.081,-0.121,0.046,-0.012,-0.043,-0.025,0.059,-0.025,-0.033,0.063,0.112,-0.085,0.061,0.038,–,-0.146
PECR (UniProt Q9BY49),–,–,–,–,–,–,-0.053,–,–,–,–,–,–,–,–,–,–,–,–,–
PCBP2 (UniProt F8W0G4),–,0.087,–,–,0.358,–,-0.069,–,-0.223,–,0.034,-0.092,-0.138,-0.154,0,–,-0.298,–,–,0.053
PPP1R14C (UniProt Q8TAE6),-0.044,-0.025,–,-0.022,0.121,0.358 (active),0.08,–,0.041,0.336,0.075,-0.003,0.105,-0.043,-0.173,–,0.073,–,-0.184,–
PFN1 (UniProt I3L3D5),0.066,-0.062,–,0.524 (active),–,-0.15,-0.051,–,-0.19,0.015,-0.009,-0.088,–,0.108,–,–,0.006,–,0.04,–
